# Only some compounds are listed: those with a hit (about 3.3% of all), similar ones and a draw of the others.
# PI4K2A block: PI4K2A (human) kinase inhibition | Q9BTU6 | purified PI4K2A, ADP-Glo luminescence, 1 h; active compounds read low | activity change, negative = inhibition, % at 76.9 µM | 420,000 compounds, 0.13% hits | AID 1346378; in the data active = activity change below about -50%; inconclusive = mostly about -30% to -49%
# Target sequence (Q9BTU6 whole entry, looked up): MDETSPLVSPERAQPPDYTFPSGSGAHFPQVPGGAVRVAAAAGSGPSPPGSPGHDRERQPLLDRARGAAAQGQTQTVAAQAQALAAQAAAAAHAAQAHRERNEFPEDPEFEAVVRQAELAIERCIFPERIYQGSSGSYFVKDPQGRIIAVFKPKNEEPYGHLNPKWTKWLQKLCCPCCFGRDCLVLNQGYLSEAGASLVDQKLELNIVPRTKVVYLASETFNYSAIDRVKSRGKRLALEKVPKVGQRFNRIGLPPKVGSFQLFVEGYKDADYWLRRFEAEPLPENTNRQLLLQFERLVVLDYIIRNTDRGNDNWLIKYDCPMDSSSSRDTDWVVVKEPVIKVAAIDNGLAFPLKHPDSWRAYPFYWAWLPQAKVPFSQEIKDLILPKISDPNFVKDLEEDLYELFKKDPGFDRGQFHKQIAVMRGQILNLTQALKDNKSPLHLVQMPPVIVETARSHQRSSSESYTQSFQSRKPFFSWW
#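 Compounds are screened against recombinant PI4K2A using PI as substrate and ATP, the latter dispensed at 300 microM. Reactions run one hour at ambient temperature before ADP-Glo detection; full inhibition defined by wells lacking enzyme.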
# D3 ag: activates the human D3 dopamine receptor; P35462; D3R DiscoveRx beta-arrestin cells, luminescence, 90 min; max activation, %; 410,000 compounds, 0.58% hits; in the data active = max activation above about 30%
#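 Cells at 1500/well, incubated overnight, then treated with pinned compounds (dopamine as control) for 90 min at 37 degrees C. DiscoveRx reagent added for 30 - 60 minutes at room temperature; luminescence read.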
# LDHA block: inhibitors of human lactate dehydrogenase A | activity change, % (values are at about 110 or 230 µM) | 480,000 compounds, 0.15% hits | purified LDHA, NADH/diaphorase-resazurin fluorescence; active compounds read low | AID 1347041 | P00338; in the data active = activity change below about -30%; inconclusive = mostly about -25% to -30%
#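 Enzyme activity of human lactate dehydrogenase 5 (2 nM; 0.06 mM NADH, 0.2 mM pyruvate, 5 min, RT) is measured via a resazurin/diaphorase fluorescence readout of residual NADH.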
# D3 antag: antagonists of human D3 dopamine receptor; P35462; D3R cells, DiscoveRx beta-arrestin luminescence, antagonist mode; active compounds read low; max response, negative = inhibition, %; 360,000 compounds, 2.5% hits; in the data active = max response below about -50%; inconclusive = no clear call, values can overlap the other calls
#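 Cells expressing the human receptor were seeded at 1500 cells/well, incubated overnight at 37 degrees C in 5% CO2, then exposed to library compounds with dopamine controls for 90 minutes at 37 degrees C before luminescent detection.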
# PI5P4K alpha inh: inhibitors of human PI5P4K alpha | P48426 | PI5P4Kalpha enzyme, ADP-Glo luminescence, 60 min; active compounds read low | max response, % | 330,000 compounds, 1.2% hits; active = max response of -50% or lower; inconclusive = between -30% and -50%; inactive = -30% or higher; note: value at the top dose of about 77 µM
#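 qHTS, 1536-well: enzyme/substrate mix, compound by pin tool, 5 microM ATP final; RT 60 min; ADP-Glo reagents 1 (45 min) then 2 (30 min); luminescence.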
# Numbers stand for hits; – = inactive; ? = inconclusive; · = not tested or not shown; ! = not active in a repeat.
SMILES,PI4K2A block,D3 ag,LDHA block,D3 antag,PI5P4K alpha inh
O=C(O)c1ccc(Nc2nc3ccc(Cl)cc3[nH]2)cc1,–,–,–,-54,–
CNC(=S)N/N=C/c1ccc(C(C)C)cc1,–,–,–,-59.2,?
Clc1cccc(CNCCCSc2ncccn2)c1Cl,–,–,–,-70,–
CC1=NN(c2ccccc2)C(=O)C1N=Nc1ccc(N)cc1 (stereo not given),?,–,–,-59.7,–
COc1ccc(CC(CC(=O)O)C(=O)NCc2ccccc2)cc1 (stereo not given),–,–,–,-68.8,–
CC(C)c1cc(C(=O)Nc2ccc(Cl)cc2F)cs1,·,·,–,·,·
O=[N+]([O-])c1ccc(C(O)CN2CCN(c3ccccc3)CC2)cc1 (stereo not given),–,34,–,–,–
CC(=O)C1=C(O)C(=O)N(c2ccc(S(N)(=O)=O)cc2)C1c1ccc([N+](=O)[O-])cc1 (stereo not given),–,–,–,-81.5,–
Cc1cccc2cc3c(nc12)SC(=NCC1CCCO1)N(Cc1ccco1)C3 (stereo not given),–,–,–,?,-55
N/C(Cc1ccc([N+](=O)[O-])cc1)=N\OC(=O)COc1cccc2ccccc12,–,–,–,–,·
Cc1ccc(C(=O)NCC(=O)OCc2nnc(-c3ccc([N+](=O)[O-])cc3)o2)s1,–,–,–,–,-62
COc1ccc(OCCCn2c(CCNC(=O)C3CCCCC3)nc3ccccc32)cc1,·,·,–,·,·
CCNC(C)C12CC3CC(CC(C3)C1)C2 (stereo not given),·,·,–,·,·
O=C(NC1CCCCC1)N1CCCC(c2nc3ccccc3[nH]2)C1 (stereo not given),–,–,–,-125.7,·
Cc1cc(Cl)ccc1NC(=O)CCC(=O)N/N=C/c1cc([N+](=O)[O-])ccc1O,–,–,–,-56,–
CNC(=O)NCc1cccc(Oc2ccccc2)c1,·,·,–,·,·
C/C(=N/Nc1ccc([N+](=O)[O-])cc1[N+](=O)[O-])C1CCCCC1,·,·,–,·,·
CCOc1ccc(C(=O)Nc2c(C(=O)c3ccc(OC)cc3)oc3ccccc23)cc1,–,–,–,·,·
N#Cc1c([N+](=O)[O-])cc([N+](=O)[O-])cc1S(=O)(=O)Cc1ccccc1,–,–,–,-102,–
Cc1ccc(NC(=O)c2cnc3c(c2)c(=O)[nH]c(=O)n3C2CC2)c2cccnc12,·,·,–,·,·
COc1ccccc1OCCCN1CCC(C(O)(c2ccccc2)c2ccccc2)CC1,–,–,–,-85,–
O=c1oc2ccc(Br)cc2cc1S(=O)(=O)c1ccccc1,·,·,–,·,·
Cc1ccc(OCCCC(=O)Nc2ccc3c(c2)OCO3)cc1,–,–,–,-52,·
O=C(NC1CCCc2ccccc21)c1ccnc(Cl)c1 (stereo not given),·,·,–,·,·
OCCC1CN(Cc2cccc(-c3ccco3)c2)CCN1Cc1ccsc1 (stereo not given),–,–,–,-77,–
SMILES,PI4K2A block,D3 ag,LDHA block,D3 antag,PI5P4K alpha inh
Nn1cnnc1N/N=C/c1ccc(F)cc1,?,–,–,?,–
c1ccc2[nH]c(-c3ccncc3)nc2c1,–,–,–,–,–
COc1ccc(C(=O)Cn2c(C)nc([N+](=O)[O-])c2Br)cc1,–,–,–,-56,–
Cc1ccc(NS(=O)(=O)c2ccc(-c3cnc(C)o3)cc2)cc1,·,·,–,·,·
CC1CCN(S(=O)(=O)c2ccc([N+](=O)[O-])cc2)CC1,–,–,–,–,–
CCN(Cc1ccccc1)c1ccc(Br)cn1,·,·,–,·,·
C=CC#CC1(O)CC(C)N(C)CC1C (stereo not given),–,–,–,-66.1,–
COc1cccc(CCC(=O)Nc2nc(C(C)=O)cs2)c1OC,·,·,–,·,·
Cc1ccc(NC(=O)COC(=O)CNC(=O)C2CCCCC2)cc1S(=O)(=O)N(C)C,–,–,–,–,–
CCc1ccc(NC(=O)c2ncoc2-c2cccc(C)c2)cc1,·,·,–,·,·
COc1ccc(S(=O)(=O)Nc2cccc3cccnc23)cc1,·,·,–,·,·
CCCOc1ccc(CSc2nc3ccccc3[nH]2)cc1,–,–,–,-65,·
CCCCCNC(=O)CCNC(=O)c1cccc(C)c1,·,·,–,·,·
CCC(c1nnnn1C1CCCC1)N1CCN(Cc2ccccc2)CC1 (stereo not given),–,–,–,-65,–
Cc1[nH]c2ccccc2c1CC(=O)NCc1ccccc1,·,·,–,·,·
CCc1nnc(N/N=C/c2ccccc2F)n1N,?,–,–,–,–
CC(Cc1cccs1)N(Cc1ccc(Cl)cc1)C(=O)CC1CCCC1 (stereo not given),·,·,–,·,·
O=C(NCCCN1CCOCC1)c1sc2cc(Cl)ccc2c1Cl,–,–,–,–,–
c1ccc(-c2n[nH]c(-c3ccccc3)c2-c2nc3ccccc3[nH]2)cc1,–,–,–,-56.4,–
O=C(CCc1c[nH]c2ccccc12)N1CCN(C(=O)C2CC2)CC1,·,·,–,·,·
CCN1CCN(S(=O)(=O)c2ccc(NC(=O)CCc3ncc(-c4ccccc4F)o3)cc2)CC1,·,·,–,·,·
CCCCN(CC)c1ccc(NS(=O)(=O)c2ccc(Br)s2)cc1C(=O)O,·,·,–,·,·
O=C(CNCCN1CCOCC1)Nc1ccccc1Sc1ccccc1,–,–,-31,–,–
CCCCN(CC)CCNC(=O)c1cc2c(-c3ccccc3F)nn(C)c2s1,–,–,–,-61.2,–
CCOc1cc(OCC)cc(C(=O)NCCN2CCC(n3c(=O)[nH]c4ccccc43)CC2)c1,–,–,–,-95,–
SMILES,PI4K2A block,D3 ag,LDHA block,D3 antag,PI5P4K alpha inh
COc1ccccc1-c1cc(C(=O)Nc2cc(C)on2)no1,-85,–,–,?,·
CSCCC(C(=O)Nc1c(C)cccc1C)N1CCN(C/C=C/c2ccccc2)CC1 (stereo not given),–,–,–,-80.8,–
CNCCCC1c2ccccc2C=Cc2ccccc21,–,–,–,-99,–
CCOC(=O)N1CCN(C(=O)c2ccc(Cn3c(=S)[nH]c4cc5c(cc4c3=O)OCO5)cc2)CC1,–,85,–,–,·
CCOC(=O)c1c(C)n(C)c2ccc(OCC(O)Cn3nc(C)cc3C)cc12 (stereo not given),–,–,–,–,–
CCOc1cccc(NC(=O)C2CC(=O)N(C)C2)c1 (stereo not given),–,–,–,-77,·
O=C(Nc1cccc(C(F)(F)F)c1)c1cc(-c2ccco2)on1,–,–,–,–,–
O=C1NC(=S)S/C1=C/c1ccc(Oc2cnccn2)cc1,–,–,–,–,-77.9
O=C(Cc1ccc(F)cc1)N(Cc1ccc(C(F)(F)F)cc1)C1CC1,·,·,–,·,·
CSCCC(c1nnnn1C1CCCCC1)N1CCN(C/C=C/c2ccccc2)CC1 (stereo not given),–,–,–,-89,–
O=C(OCC(O)CO)c1ccccc1Nc1ccnc2cc(Cl)ccc12 (stereo not given),–,46!,–,–,–
O=C(Cn1cc(COc2ccc(Cl)c(Cl)c2)nn1)NS(=O)(=O)c1ccccc1C(F)(F)F,–,–,–,-67,–
